The values that follow come from PubChem BioAssay (NCATS).

Holding throughout (assay): qHTS profiling for inhibitors of Plasmodium falciparum proliferation (AID 504749); also: nearly all actives have a fitted effect of over 60% in size
Holding throughout (settings): P. falciparum in erythrocytes, SYBR Green DNA, 72 h; series mostly up to 28.7 µM
(In general: In qHTS, concentration-response curves come from the screen itself.)

One test deals with ATS189. The gist of the method:
(§1)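 P. falciparum-infected erythrocytes (0.3% parasitemia, 2.5% hematocrit final) were exposed to compounds for 72 h at 37 C in 5% CO2, then lysed with SYBR Green buffer overnight at room temperature; parasite DNA fluorescence was normalized to artemisinin and DMSO controls.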

A further test has as its system ATS95. The method, boiled down: as §1
The next test relates to C2A. The method, boiled down:
as §1

Another test concerns CP185. The method, boiled down: as §1
Another test relates to CP191. The method, boiled down:
as §1

The test system of another test is CP192. The method, boiled down:
as §1

The subject of a further test is CP194. The gist of the method:
as §1

The test system of another test is CP201. The method, boiled down: as §1
A further test concerns CP203. The method, boiled down:
as §1

For another test, the system named is CP211. The gist of the method: as §1

Structures are written as SMILES. Records with an inconclusive call do not appear. The source made the active and inactive calls. Calls follow the shape of the dose curve; as a rule, active = well fitted inhibition curve with a large enough effect; inconclusive = small, poorly fitted or top-dose-only effect; inactive = flat fitted curve, though single readings scatter.
Potency is read from the fitted curve at half-maximal effect.

For the compound `C[C@]12O[C@H](C[C@]1(O)CO)n1c3ccccc3c3c4c(c5c6ccccc6n2c5c31)CNC4=O`, the Potency in the test on ATS189 was 0.316 µM (active); in the test on ATS95, 0.355 µM (active); with C2A, 0.316 µM (active); in the test with CP185 it was 0.316 µM (active); in the test on CP191, 0.282 µM (active); with CP192 it was 0.379 µM (active). Also, the Potency is 0.379 µM (active) in the test on CP194, 0.536 µM (active) with CP201, 0.269 µM (active) in the test with CP203 and 0.426 µM (active) in the test with CP211.

Regarding `C#CCOc1ccc2c(C)cc(=O)oc2c1`, the Potency entry with ATS189, in the test on ATS95, in the test with C2A, in the test with CP185, in the test on CP191 and in the test with CP192 was “inactive” throughout. Moreover, the Potency result in the test on CP194, in the test on CP201, with CP203 and with CP211 was “inactive” each time.

Consider `Cc1cc(C(=O)NNCc2ccccc2)no1`, for which the Potency entry in the test on ATS189, in the test with ATS95, in the test on C2A, in the test on CP185, in the test on CP191 and with CP192 was “inactive” each time. The Potency result in the test on CP194, in the test with CP201, with CP203 and in the test with CP211 was “inactive” in each case.

On to `Clc1cc(Cl)c(OCC#CI)cc1Cl`, for which, in the test with C2A, the Potency is 8.91 µM (active). Further, the Potency result in the test with CP192 was “inactive”.

With `CCCCCCCCCCCCCCCC(=O)OCC(COC(=O)CCCCCCCCCCCCCCC)OC(=O)CCCCCCCCCCCCCCC`, the Potency entry in the test with ATS189, in the test on ATS95, in the test with C2A, with CP185, in the test with CP191 and in the test with CP192 was “inactive” in each case. Moreover, the Potency entry in the test with CP194, with CP201, with CP203 and in the test on CP211 was “inactive” in each case.

As for `O=C1CSC2(CCN(CCCN3c4ccccc4Sc4ccc(Cl)cc43)CC2)N1`, the Potency entry in the test on C2A and in the test on CP185 was “inactive” each time.

With `CCOc1ccc(N=Nc2ccc(N)cc2N)cc1`, the Potency result in the test on ATS95, in the test on C2A, in the test on CP185, in the test on CP191, in the test on CP192 and in the test with CP194 was “inactive” each time. Moreover, the Potency result in the test on CP201, in the test on CP203 and with CP211 was “inactive” throughout.

With `CCCCC(=O)O[C@]1(C(=O)CO)[C@H](C)C[C@H]2[C@@H]3CCC4=CC(=O)C=C[C@]4(C)[C@@]3(F)[C@@H](O)C[C@@]21C`, the Potency result in the test on ATS189, in the test with ATS95, in the test on C2A, in the test on CP185, in the test on CP191 and in the test on CP192 was “inactive” each time. Also, the Potency result with CP194, in the test on CP201 and with CP211 was “inactive” each time.

Turning to `CCCCCCOc1ccc(C(=N)N(CCCC)CCCC)c2ccccc12`, the Potency was 10 µM (active) with ATS189; 11.2 µM (active) in the test on C2A; 10 µM (active) with CP185; 4.47 µM (active) with CP191; 19 µM (active) with CP192; 16.9 µM (active) in the test with CP201.

Consider `O=C(Nc1cccc(C(F)(F)F)c1)c1cc(Br)cc(Br)c1O`, for which the figures for the Potency in the test with CP203 and in the test with CP211 were 15.1 µM (active) and 12 µM (active), respectively.

Take `Nc1c(Br)cc(Br)cc1CNC1CCC(O)CC1` (stereo not given): the Potency result in the test with ATS189, with ATS95, in the test with C2A, in the test on CP185, in the test with CP191 and in the test with CP192 was “inactive” throughout. Further, the Potency result with CP194, with CP201 and with CP211 was “inactive” in each case.

As to `CN(C)CCCN1c2ccccc2C(C)(C)c2ccccc21`, the Potency in the test on ATS95 was 8.91 µM (active). For the same compound, the Potency result with C2A, in the test on CP185, in the test on CP192, in the test on CP201 and in the test on CP211 was “inactive” each time.

For the compound `NC(=O)c1ncn(C2OC(CO)C(O)C2O)n1` (stereo not given), the Potency result with ATS189, in the test with ATS95, in the test with CP185, in the test with CP191, with CP192 and with CP194 was “inactive” throughout. For the same compound, the Potency entry with CP201, in the test on CP203 and in the test on CP211 was “inactive” each time.

As to `O=S(=O)(O)c1ccc2c(N=Nc3ccc(S(=O)(=O)O)c4ccccc34)c(O)c(S(=O)(=O)O)cc2c1`, the Potency result with ATS189, in the test with C2A, in the test with CP185, in the test with CP191, with CP192 and with CP194 was “inactive” each time. Besides, the Potency entry with CP201, in the test on CP203 and with CP211 was “inactive” each time.

Turning to `CC1=CCC(C(C)(C)O)CC1` (stereo not given), the Potency result with ATS189, in the test with ATS95, in the test on C2A, in the test with CP185, in the test with CP191 and in the test with CP192 was “inactive” each time. The Potency entry in the test with CP194, in the test with CP201 and in the test with CP211 was “inactive” throughout.

As to `CC1=C(/C=C/C(C)=C/C=C/C(C)=C/CO)C(C)(C)CCC1`, the Potency result in the test on CP192, with CP194, in the test with CP201 and in the test on CP211 was “inactive” throughout.

Regarding `COc1cc(-c2ccc(-[n+]3nc(-c4ccccc4)nn3-c3ccc([N+](=O)[O-])cc3)c(OC)c2)ccc1-[n+]1nc(-c2ccccc2)nn1-c1ccc([N+](=O)[O-])cc1`, the Potency in the test on C2A was 11.2 µM (active); with CP185, 10 µM (active); in the test with CP191 it was 11.2 µM (active); in the test on CP192, 19 µM (active); in the test on CP201 it was 16.9 µM (active); in the test with CP211, 13.5 µM (active).

Regarding `COC(=O)CCC(=O)CN`, the Potency result in the test on ATS189, in the test on ATS95, in the test on C2A, in the test with CP185, with CP191 and in the test with CP192 was “inactive” in each case. Further, the Potency result in the test with CP201, in the test on CP203 and with CP211 was “inactive” each time.

With `O=CCCCC=O`, the Potency entry in the test with ATS95, in the test on C2A, in the test on CP185, with CP191, with CP192 and in the test on CP194 was “inactive” throughout. Also, the Potency entry in the test with CP201, with CP203 and with CP211 was “inactive” throughout.

Take `O=C(O)c1cc(O)c2c(c1)[O][Bi][O]2`: the Potency entry in the test on ATS189, with ATS95, with C2A, in the test with CP185, in the test with CP191 and in the test with CP192 was “inactive” throughout. Also, the Potency result with CP194, with CP201 and in the test on CP211 was “inactive” each time.

On to `CCCCC(CC)COC(=O)CC(C(=O)OCC(CC)CCCC)S(=O)(=O)O` (stereo not given), for which the Potency entry in the test with CP192, in the test with CP194, with CP201, with CP203 and in the test on CP211 was “inactive” throughout.

For `CC[C@@]1(O)C(=O)OCc2c1cc1n(c2=O)Cc2cc3c([N+](=O)[O-])cccc3nc2-1`, the Potency was 7.94 µM (active) in the test on ATS189; 5.01 µM (active) in the test on ATS95; 7.94 µM (active) in the test on C2A; 8.91 µM (active) with CP185; 11.2 µM (active) with CP191; 12 µM (active) with CP194.

`COC(=O)C1=C(C#N)NC(C)=C(C(=O)OC(C)C)C1c1cccc([N+](=O)[O-])c1` (stereo not given): the Potency in the test on ATS189 is 11.2 µM (active); with ATS95, 11.2 µM (active); in the test with C2A it was 11.2 µM (active); in the test on CP185 it was 7.94 µM (active); with CP191 it was 11.2 µM (active); in the test with CP194, 12 µM (active). Also, the Potency is 7.57 µM (active) with CP203 and 9.53 µM (active) in the test on CP211.

Take `C#C[C@]1(O)CC[C@H]2[C@@H]3CCC4=CCCC[C@@H]4[C@H]3C(=C)C[C@@]21CC`: the Potency entry in the test on C2A, in the test with CP192, in the test with CP194, with CP201, with CP203 and in the test on CP211 was “inactive” throughout. Besides, in the test on CP191, the Potency is 10 µM (active).
